The values below come from PubChem BioAssay (NCATS).

Records with an inconclusive call do not appear. Calls of active or inactive are those of the source. Calls follow the shape of the dose curve; as a rule, active = well fitted cell-killing curve with a large enough effect; inconclusive = small, poorly fitted or top-dose-only effect; inactive = flat fitted curve, though single readings scatter. Non-standard residues stand in square brackets, D forms with d. Residues, ends and D or L forms follow the SMILES beside them. *: point of attachment. Nva = CCC[C@H](N)C(=O)O; Cbz = O=C(OCc1ccccc1)*
Potency is read from the fitted curve at half-maximal effect.

A short description of the experiment: qHTS of pediatric cancer cell lines to identify multiple opportunities for drug repurposing: Primary screen for BT-12 cells (AID 1347101). Also: nearly all actives have a fitted effect of over 25% in size. The settings on record: BT-12 viability, CellTiter-Glo luminescence, 48 h; series mostly up to 57.3 µM. The text has this: Drug repurposing or repositioning has been offered as a strategy for drug development in oncology programs. This approach has special potential for childhood cancers and other rare or orphan diseases, where the expected return on new drug development has been a disincentive to pharmaceuticals.
In this project we exploit the poly-pharmacology of drugs to discover new indications via phenotypic screening of a panel of 19 well-characterized cell lines derived from solid tumors seen in children and adolescents. The goal is to identify approved drugs with previously unrecognized anticancer properties that has the potential to reveal new mechanisms and biological processes involved in carcinogenesis or drug resistance. We employed a titration-based paradigm (quantitative high-throughput screening or qHTS), where all compounds were tested at multiple concentrations for their effect on cell viability. Concentration-response curves (CRCs) were derived directly from the primary screen, and both potency and efficacy values were used to identify compounds with robust bioactivity profiles. We screened the NIH Chemical Genomics Center (NCGC) Pharmaceutical Collection (NPC) and Mechanism Interrogation Plate (MIPE) small molecule collections of approved and investigational compounds against these cell lines; and measured metabolically active cells after 48 hours of compound treatment as a proxy for cell viability.
Assay Submitter: Nathalia J. Martinez, National Center for Advancing Translational Sciences, National Institutes of Health, Rockville, MD, USA; email: natalia.martinez@nih.gov
[1] Shen, M et al. Quantitative high-throughput phenotypic screening of pediatric cancer cell lines identifies multiple opportunities for drug repurposing. Oncotarget 2017 Dec 19;9(4):4758-4772. PMID 29435139.
The cells were obtained from University of North Carolina (UNC), Pediatric Preclinical Testing Program (PPT), and Coriell Institute (CI).
qHTS cell viability assay:
Cells were assayed in growth media at a density of 500-1,000 cells/well. Five microliters of cells were dispensed into 1,536-well, white, solid-bottom, TC-treated plates (Greiner Bio One) using a multidrop dispenser and incubated at 37 degrees C, 5% CO2, under a humidified atmosphere for 5 hours. Twenty-three nanoliters of compounds and controls (neutral control DMSO or positive control bortezomib at final concentration of 2.3 µM) were subsequently transferred by Kalypsys pintool. For primary screens, the MIPE collection was tested at 11-point dilutions (final concentrations range from 0.78 nM to 46 µM) and the NPC collection at 8-point dilutions (final concentrations range from 0.59 nM to 46 µM). Compounds tested in follow-up screens were assayed at 11-point dilutions. Cells were incubated for 48 hours, followed by addition of 3 µL of CellTiter-Glo (Promega). After a 15 min incubation at room temperature, samples were analyzed for luminescence intensity using a ViewLux High-throughput CCD imager equipped with clear filters.
On the technique in general: qHTS replaces the single test concentration by a dilution series.
In the case of `C=Cc1c(C)c2cc3nc(cc4[nH]c(cc5nc(cc1[nH]2)C(C)=C5CCC(=O)O)c(CCC(=O)OC)c4C)[C@@]1(C)C3=CC=C(C(=O)OC)[C@H]1C(=O)OC`, the Potency is 0.344 µM (active). To `CC(C)OC(=O)[C@H](C)N[P@](=O)(OC[C@H]1O[C@@H](n2ccc(=O)[nH]c2=O)[C@](C)(F)[C@H]1O)Oc1ccccc1` belongs “inactive”. As for `Cc1cnc(Nc2ccc(N3CCN(C)CC3)cc2)nc1Nc1cccc(S(=O)(=O)NC(C)(C)C)c1`, the Potency is 21.7 µM (active).

For `CC(C)c1cnn2c(NCc3ccccc3)cc(NCCCCCCN)nc12`, the Potency was 27.3 µM (active). To `CCC[C@@H](C=O)NC(=O)[C@H](CC(C)C)NC(=O)[C@H](CC(C)C)NC(=O)OCc1ccccc1` (Cbz-Leu-Leu-[Nva]-aldehyde) belongs 2.17 µM (active). On to `CNC(=O)c1ccc(Nc2cc(Nc3ccccc3S(=O)(=O)C(C)C)c3cc[nH]c3n2)nc1`, for which the Potency is 4.85 µM (active).

`Oc1ccc(-c2ccc(-c3cc(Nc4cccc(CNC5CC5)c4)n[nH]3)cc2)c(O)c1`: the Potency was 7.69 µM (active). Regarding `CO[C@@H]1[C@@H](O)[C@H](O)[C@@H](n2c3c(Cl)cccc3c3c4c(c5c6cccc(Cl)c6[nH]c5c32)C(=O)NC4=O)O[C@@H]1CO`, the Potency is 1.37 µM (active). The same measure for `NC(=O)Nc1cc(-c2ccc(CN3CCOCC3)cc2)sc1C(N)=O`: 24.3 µM (active); for `C[N+](C)([O-])CCNc1ccc(NCC[N+](C)(C)[O-])c2c1C(=O)c1c(O)ccc(O)c1C2=O`: “inactive”. The same measure for `O=C(Nc1cccc(Nc2ncc(Br)c(NCCc3cnc[nH]3)n2)c1)N1CCCC1`: 19.3 µM (active). The same measure for `CN[C@H]1[C@@H](O)[C@@H]2O[C@@H]3O[C@H](C)CC(=O)[C@]3(O)O[C@@H]2[C@@H](NC)[C@H]1O`: 1.09 µM (active); for `CC(C=CC1=C(C)CCCC1(C)C)=CC=CC(C)=CC(=O)Nc1ccc(O)cc1`: 12.5 µM (active). With `CC(=O)OCC(=O)[C@@]1(O)CC[C@H]2[C@@H]3CCC4=CC(=O)CC[C@]4(C)[C@@H]3C(=O)C[C@@]21C`, the Potency entry is “inactive”.

Consider `Nc1nc(=O)n([C@H]2CSC(CO)O2)cc1F` (stereo not given in full), for which the Potency entry was “inactive”. Consider `O=C(O)CCCCCC(=O)NN=C1CCCC1`, for which the Potency result was “inactive”. The same measure for `CC(C)N1[N]C(=C2C=c3cc(O)ccc3=N2)c2c(N)ncnc21`: 0.485 µM (active); for `Cc1cn([C@@H]2O[C@H](CO)[C@@H](O)[C@H]2F)c(=O)[nH]c1=O`: “inactive”; for `COc1ccnc2[nH]cc(C(=O)C(=O)N3CCN(C(=O)c4ccccc4)C[C@@H]3C)c12`: “inactive”. To `CC(C)Oc1ccc(C(=O)N[C@H](CNC(=O)CN(C)C)Cc2ccc(-c3cn4cccc([C@H](C)O)c4n3)cc2)cc1Cl` belongs 1.93 µM (active). To `CCOC(=O)[C@H](CCc1ccccc1)N[C@@H](C)C(=O)N1[C@@H](C(=O)O)C[C@H]2CCC[C@@H]21` belongs 24.3 µM (active); to `CCc1cc(C(C)=NOCc2ccc(C3CCCCC3)c(C(F)(F)F)c2)ccc1CN1CC(C(=O)O)C1`, 3.06 µM (active). As to `CCCc1nc(C(C)(C)O)c(C(=O)O)n1Cc1ccc(-c2ccccc2-c2nn[nH]n2)cc1`, the Potency result was “inactive”. As for `CC1(C)CC(O)CC(C)(C)N1[O]`, the Potency entry was “inactive”. To `COc1cc2c(cc1OC)[C@@H]1C(=O)c3ccc4c(c3O[C@@H]1CO2)C=CC(C)(C)O4` belongs 0.0273 µM (active); to `CCOC(=O)C1=C(C)NC(=S)NC1c1cccc(O)c1` (stereo not given), 0.137 µM (active). To `CC(C)NC[C@@H](C(=O)N1CCN(c2ncnc3c2[C@H](C)C[C@H]3O)CC1)c1ccc(Cl)cc1` belongs 24.3 µM (active); to `O=C(O)C[C@H](O)C[C@H](O)C=Cc1c(C2CC2)nc2ccccc2c1-c1ccc(F)cc1`, 0.273 µM (active).

For the compound `C=CC(=O)Nc1cccc(Nc2nc(NC3CCC(N(C)C)CC3)nc3c2ncn3C(C)C)c1` (stereo not given), the Potency is 0.0385 µM (active).

With `C=CCNC1=C2C[C@@H](C)C[C@H](OC)[C@@H](O)[C@@H](C)C=C(C)[C@H](OC(N)=O)[C@@H](OC)C=CC=C(C)C(=O)NC(=CC1=O)C2=O`, the Potency is 19.3 µM (active).

For `Cn1cc(C2=C(c3c4n(c5ccccc35)CCC(CN)C4)C(=O)NC2=O)c2ccccc21` (stereo not given), the Potency was 27.3 µM (active).

For the compound `O=C(C=CC=Cc1ccc2c(c1)OCO2)N1CCCCC1`, the Potency result was “inactive”.

Consider `O=c1c(O)c(-c2ccc(O)c(O)c2)oc2cc(O)ccc12`, for which the Potency is 27.3 µM (active). The same measure for `CC1(C)O[C@@H]2C[C@H]3[C@@H]4CCC5=CC(=O)C=C[C@]5(C)[C@@H]4[C@@H](O)C[C@]3(C)[C@]2(C(=O)CO)O1`: “inactive”. To `CC(=O)O[C@H]1C[C@@H]2CC[C@H]3[C@H]4C[C@H]([N+]5(C)CCCCC5)[C@@H](OC(C)=O)[C@@]4(C)CC[C@@H]3[C@@]2(C)C[C@H]1N1CCCCC1` belongs “inactive”; to `CN(C)CC[C@H](c1ccc(Cl)cc1)c1ccccn1`, “inactive”. In the case of `OC[C@H]1OC(O)C[C@@H](O)[C@H]1O` (stereo not given in full), the Potency entry was “inactive”. To `O=C(NC1CC1)c1cccc(-c2ccc3c(NC(=O)C4CC4)n[nH]c3c2)c1` belongs 3.85 µM (active). Consider `CC(C)[C@H](CO)Nc1nc(Nc2cccc(Cl)c2)c2ncn(C(C)C)c2n1`, for which the Potency was 21.7 µM (active). Take `CCN(CC)CCNC(=O)c1c(C)[nH]c(C=C2C(=O)Nc3ccc(F)cc32)c1C`: the Potency was 44.4 µM (active).
